For 37 compounds, Potency, outcome and activity change, negative = cytotoxic results are on record in PubChem BioAssay (Tox21).

Inconclusive results are not listed. A call without a number means that no potency is given here. Unmarked numbers belong to inactive results. Active and inactive are the calls of the source. The call rests on the fitted dose curve; in most records, active means well fitted curve in the direction sought with a large enough effect in the repeat runs; inconclusive means weak or mixed curves; inactive means no such curve, though single readings can be large; an effect the other way counts as inactive or inconclusive. Non-standard residues stand in square brackets, D forms with d. Residues, ends and D or L forms follow the SMILES beside them. *: point of attachment. Sta = CC(C)C[C@H](N)[C@@H](O)CC(=O)O; Isovaleryl = CC(C)CC(=O)*

One assay can be described thus: A CellTox Green Cytotoxicity Assay to monitor cytotoxicity in HEK293 cells - 8 hour (AID 1224884). Further: nearly all actives have a fitted effect of over 35% in size. To be noted: CellTox Green fluorescence; series mostly up to 76.8 µM. An outline of the steps:
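Cytotoxicity was tracked continuously in HEK293 cells by a DNA-binding dye excluded from viable cells. Compounds were transferred in DMSO 5 h after seeding; fluorescence was recorded at intervals up to 40 h.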
As to `CC(C)(C)C(=O)NCCCC(=O)O`, the Potency result is “inactive”.

With `Cc1nc2ccc(Cl)cc2[nH]1`, the Potency entry was “inactive”.

Consider `O=C(O)CCC(=O)Nc1ccc(S(=O)(=O)Nc2nccs2)cc1`, for which the Potency entry is “inactive”.

As to `COC(=O)c1ccc(NC(C)=O)cc1OC`, the Potency result is “inactive”.

As for `CCO[Si](CC(C)C)(OCC)OCC`, the Potency entry was “inactive”.

For `Cc1ccc(O)c([N+](=O)[O-])c1`, the Potency entry is “inactive”.

The next assay in a line: qHTS RealTime-Glo MT Cell Viability Assay in HepG2 cells - 16 hour (AID 1224885). Further: nearly all actives have a fitted effect of over 50% in size. To be noted: RealTime-Glo luminescence; series mostly up to 76.8 µM. An outline of the steps: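 Tox21 10K library screened in qHTS format on HepG2 cells carrying RealTime-Glo reagents. Compounds were added after a 5 h preincubation, and the luminescent signal from continuous culture was measured repeatedly during 40 h treatment.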
In general terms: qHTS replaces the single test concentration by a dilution series.
Regarding `CCCC(=O)OC`, the compound was classed as inactive.

As to `Cc1ccc2ccccc2n1`, the outcome was inactive.

As to `CC/C=C\CCOC(=O)c1ccccc1`, the compound was classed as inactive.

Consider `C=CCON/C(CCC)=C1\C(=O)CC(C)(C)C(C(=O)OC)=C1O`, for which the compound was called inactive.

Take `CC(C)(C)c1ccc(N)cc1`: the outcome was inactive.

For `CC/C=C\CCCCCCCCCCOC(C)=O`, the compound was called inactive.

For the compound `C[C@@H]1CCC[C@H](C)N1CCCC(O)(c1ccccc1)c1ccccn1` (stereo partly drawn), the compound was classed as inactive.

For the compound `c1cc2ccc3ccc4ccc5cccc6c(c1)c2c3c4c56`, the activity change, negative = cytotoxic is 0.567% [at 2.72 µM].

On to `CC(C)(C)C(=O)CCc1ccc(Cl)cc1`, for which the outcome was inactive.

Regarding `CCCCCCCC(=O)N(C)C`, the compound was called inactive.

As for `COc1ccc(Cl)cc1C`, the compound was called inactive.

For the compound `Cc1ccc(OC(=O)CC(C)C)cc1`, the outcome was inactive.

As to `CCCCN1C(=O)c2ccccc2C1=O`, the compound was called inactive.

As for `CC1(C)CC(N)CC(C)(C)N1`, the compound was classed as inactive.

In the case of `CN(C)CCCN(C)C`, the activity change, negative = cytotoxic is 0.141% [at 6.97 µM].

As to `N[C@H]1C(O)O[C@H](CO)[C@@H](O)[C@@H]1O` (stereo partly drawn), the outcome was inactive.

Take `Cc1ccc(S(=O)(=O)NC(=O)NN2CC3CCCC3C2)cc1` (stereo not drawn): the result was inactive.

For `CCCCC(O)/C=C(C)/C=C/C=C/C(=O)N1CCCC1=O` (stereo not drawn), the result was inactive.

As to `CCN(CC)CC`, the outcome was inactive.

For `Cc1cccc(N)n1`, the compound was called inactive.

For the compound `O=C(O)Cc1ccccc1Oc1ccc(Cl)cc1Cl`, the outcome was inactive.

Take `C[n+]1ccccc1/C=N/O`: the compound was called inactive.

Turning to `COc1cnc(NS(=O)(=O)c2ccc(N)cc2)nc1`, the result was inactive.

Turning to `COc1ccccc1N1CCN(CC(O)COc2cc(OC)c(OC)c(OC)c2)CC1` (stereo not drawn), the result was inactive.

Consider `CCCCCCCCOCCC#N`, for which the compound was called inactive.

Take `C/C=C/C(=O)CCCC`: the compound was called inactive.

Take `CC(=O)O[C@@H]1CC2C3CCc4cc(OC(=O)c5ccccc5)ccc4C3CCC2(C)[C@H]1OC(C)=O` (stereo partly drawn): the result was inactive.

Regarding `CC(C)CC(=O)N[C@H](C(=O)N[C@H](C(=O)N[C@@H](CC(C)C)[C@@H](O)CC(=O)N[C@@H](C)C(=O)N[C@@H](CC(C)C)[C@@H](O)CC(=O)O)C(C)C)C(C)C` (Isovaleryl-VV[Sta]A[Sta]-OH), the compound was classed as inactive.

`Cc1cc(=O)oc2cc(O[C@@H]3SC[C@@H](O)[C@H](O)[C@H]3O)ccc12`: the compound was classed as inactive.

Consider `CC(C)(Sc1cc(C(C)(C)C)c(O)c(C(C)(C)C)c1)Sc1cc(C(C)(C)C)c(O)c(C(C)(C)C)c1`, for which the call was inactive.

Regarding `CC(C)(C)C(=O)NCCCC(=O)O`, the outcome was inactive.

Consider `Cc1nc2ccc(Cl)cc2[nH]1`, for which the compound was called inactive.

Turning to `O=C(O)CCC(=O)Nc1ccc(S(=O)(=O)Nc2nccs2)cc1`, the compound was called inactive.

Regarding `COC(=O)c1ccc(NC(C)=O)cc1OC`, the compound was called inactive.

Regarding `CCO[Si](CC(C)C)(OCC)OCC`, the compound was classed as inactive.

As to `Cc1ccc(O)c([N+](=O)[O-])c1`, the result was inactive.

Consider `CCC(C)SSC(C)CC` (stereo not drawn), for which the call was inactive.
